Data on 36 molecules can be found in ChEMBL document CHEMBL3433997, “St. Jude Leishmania screening dataset” (2016).

Holding throughout (format): functional
The target in assay [1] is Solute carrier family 2, facilitated glucose transporter member 1 (Homo sapiens) (UniProt P11166). Put plainly: ST_JUDE_LEISH: Cytotoxicity at 2uM final concentration against transgenic Leishmania Mexicana promastigotes LmGLUT1 that are glucose transport deficient and complemented with the human glucose transporter GLUT1. Activity is measured by DNA content using SYBR green in vitro.

The target in assay [2] is Hexose transporter 1 (Plasmodium falciparum) (UniProt O97467). Kind of assay: ST_JUDE_LEISH: Cytotoxicity at 2uM final concentration against transgenic Leishmania Mexicana promastigotes LmPfHT that are glucose transport deficient and complemented with the Plasmodium falciparum hexose transporter. Activity is measured by DNA content using SYBR green in vitro.
Assay [3] addresses Glucose transporter (Leishmania mexicana) (UniProt O61059). Put plainly: ST_JUDE_LEISH: Cytotoxicity at 2uM final concentration against transgenic Leishmania Mexicana promastigotes LmGT2 that are glucose transport deficient and complemented with the L. Mexicana glucose transporter 2. Activity is measured by DNA content using SYBR green in vitro.

Chain of Solute carrier family 2, facilitated glucose transporter member 1 (Homo sapiens) (P11166 whole entry): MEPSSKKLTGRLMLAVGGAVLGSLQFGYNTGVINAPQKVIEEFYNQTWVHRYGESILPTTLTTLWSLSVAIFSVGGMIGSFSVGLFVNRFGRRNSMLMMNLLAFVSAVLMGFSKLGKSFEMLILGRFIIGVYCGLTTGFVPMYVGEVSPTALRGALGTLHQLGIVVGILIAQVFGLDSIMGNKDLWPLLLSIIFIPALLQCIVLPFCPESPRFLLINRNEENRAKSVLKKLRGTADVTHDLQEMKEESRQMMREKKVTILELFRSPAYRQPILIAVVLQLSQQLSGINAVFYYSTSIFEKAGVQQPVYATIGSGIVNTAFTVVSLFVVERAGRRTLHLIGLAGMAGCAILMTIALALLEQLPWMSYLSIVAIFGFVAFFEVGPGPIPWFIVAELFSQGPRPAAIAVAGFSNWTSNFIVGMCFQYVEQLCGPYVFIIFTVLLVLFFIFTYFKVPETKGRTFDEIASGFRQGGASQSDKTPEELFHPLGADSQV

The term inhibition denotes the change of the read-out against control, counted positive when it falls. With `O=C(Nc1cccc(-c2ccc(-c3nc4cc(F)ccc4[nH]3)s2)c1)c1ccncc1`, the inhibition in assay [1] turned out to be 6.59%; in assay [2] it was 5.83%; in assay [3], 3.32%.

`COc1ccccc1NC(=S)N/N=C/c1ccc(O)cc1O`: the inhibition is 1.28% in assay [1], 6.07% in assay [2] and 0.42% in assay [3].

`COc1ccc(Cl)cc1N1CCN(CCCNC(=O)c2ccc(-c3nc4cc(Cl)c(Cl)cc4[nH]3)c(C)c2)CC1`: the values for the inhibition in assay [1], in assay [2] and in assay [3] were 1.66%, 0.9% and 1.04%, respectively.

As for `O=C(Nc1ccc(Cl)cc1)Nc1ccc(OCC(O)CN2CCCCC2)cc1` (stereo not drawn), the inhibition in assay [1] stood at 7.33%; in assay [2], 8.27%; in assay [3], 7.64%.

Consider `Cc1cccc2nc(-c3cccc(-c4ccc(NC(=O)C(C)(C)c5ccccn5)cc4)c3)[nH]c12`, for which the results for the inhibition in assay [1], in assay [2] and in assay [3] were 3.05%, 1.16% and 2.94%, respectively.

As to `COc1c(C)[nH]c(C)c(-c2ccc(Oc3cccc(C(F)(F)F)c3)cc2)c1=O`, the inhibition in assay [1] stood at 10.2%; in assay [2], 10.6%; in assay [3], 4.46%.

As for `CC(=O)c1c(C)[nH]c(C(=O)Nc2ccc(-c3nc4ccc(C)cc4s3)cc2)c1C`, the inhibition in assay [1] is -0.62%; in assay [2] it was -4.21%; in assay [3], 2.35%.

As to `c1ccc(CN2CCCN(c3ccc4c(c3)CCN(Cc3ccc(-c5ncc[nH]5)cc3)CC4)CC2)cc1`, the inhibition in assay [1] was found to be 2.8%; in assay [2] it was 3.96%; in assay [3], 0.68%.

For the molecule `Cc1nc2nc(N)nc(N)c2c(C)c1Cc1ccc([N+](=O)[O-])cc1`, the inhibition was 5.73% in assay [1], 3.25% in assay [2] and -0.24% in assay [3].

As to `CN1CCN(Cc2ccc(-c3ccc4c(Nc5cc(O)c(Cl)cc5F)ccnc4c3)o2)CC1`, the inhibition in assay [1] is 7.47%; in assay [2], 4.6%; in assay [3] it was 4.5%.

For `O=C(/C=C/c1ccc(Cl)c(Cl)c1)NCCCCCN1CCC(NC(=S)Nc2cccc(Cl)c2)CC1`, the inhibition in assay [1] is 2.06%; in assay [2], 0.6%; in assay [3], -0.54%.

Turning to `CCOc1cccc(C(=O)Nc2ccc(-c3nc4ccccc4[nH]3)cc2)c1`, the results for the inhibition in assay [1], in assay [2] and in assay [3] were 4.46%, 3.79% and 3.58%, respectively.

For `Cc1ccc2[nH]c(/C=C/c3cccc4cc[nH]c34)nc2c1`, the inhibition in assay [1] was determined as 4.9%; in assay [2], 4.05%; in assay [3], 0.48%.

Take `Cc1cccc2nc(-c3ccc(-c4cccc(CNCc5cccc(N)c5)c4)s3)[nH]c12`: the inhibition in assay [1] is 2.48%; in assay [2] it was 1.7%; in assay [3], 2.35%.

Take `COc1ccc(-c2cccc(NC(=O)c3ccccc3)c2)cc1CN1CCCN(C)CC1`: the inhibition was -2.02% in assay [1], -2.26% in assay [2] and 2.04% in assay [3].

As to `CCC[C@@H]([C@@H](CC1CCCCC1)C(=O)N[C@@H](CCOC(=O)NCC)C(=O)Nc1nccs1)N(O)C=O`, the results for the inhibition in assay [1], in assay [2] and in assay [3] were 8.61%, 10.3% and 9.7%, respectively.

`Cn1c(/C=C/C(=O)NC2CCC(CCN3CCc4ccc(C#N)cc4CC3)CC2)cc2ccccc21` (stereo not drawn): the figures for the inhibition in assay [1], in assay [2] and in assay [3] were 2.51%, 4.9% and 3.48%, respectively.

Take `COc1cc2nc(N3CCC(CNCc4ccc(-c5ccc(C(F)(F)F)cc5)cc4)CC3)nc(N)c2cc1OC`: the inhibition in assay [1] came out at 106%; in assay [2] it was 107%; in assay [3], 110%.

`COc1ccc2nccc([C@@H](O)CN3CCC(NC(=O)c4ccc(-c5ccccc5)s4)CC3)c2c1`: the inhibition in assay [1] came out at 9.94%; in assay [2], 14.6%; in assay [3], 4.67%.

Turning to `Fc1ccc2[nH]c(-c3ccc(-c4ccc(CN5CCN(c6cnccn6)CC5)cc4)s3)nc2c1`, the inhibition was determined as 2.41% in assay [1], 1.2% in assay [2] and 0.86% in assay [3].

`CCCCCC(C)c1cc(O)c2c(c1)OC(C)(C)C=C2C1=CCN(Cc2ccccc2)CC1` (stereo not drawn): the inhibition in assay [1] was determined as 3.67%; in assay [2], 3.53%; in assay [3], 3.47%.

Regarding `Cc1cccc2nc(-c3cccc(-c4cccc(CNCc5ccccc5)c4)c3)[nH]c12`, the results for the inhibition in assay [1], in assay [2] and in assay [3] were 1.86%, 0.34% and 0.66%, respectively.

Consider `COc1cccc(-c2cnc(N)c(-c3nc4ccc(F)cc4[nH]3)c2)c1`, for which the inhibition in assay [1] came out at 5.87%; in assay [2], 7.53%; in assay [3] it was 4.49%.

Take `COCCNc1nc(N2CCC(CNC(=O)c3ccc(-c4ccc(C(=O)N(C)C)cc4C)cc3)CC2)nc2cc(OC)c(OC)cc12`: the figures for the inhibition in assay [1], in assay [2] and in assay [3] were -0.42%, 1.09% and 1.17%, respectively.

With `COc1ccc2nc(-c3ccccc3)cc(N/N=C/c3ccc([N+](=O)[O-])o3)c2c1`, the inhibition in assay [1] is 15.9%; in assay [2], 10.5%; in assay [3], 10.3%.

Regarding `COc1cccc2c(NN=Cc3cccc(F)c3)ccnc12`, the inhibition in assay [1] came out at 3.44%; in assay [2], 2.06%; in assay [3], 1.75%.

As for `CC(C)(C)c1ccc(CNCCOc2ccc(Nc3nnc(-c4ccc(-c5ncc[nH]5)cc4)o3)c3ccccc23)cc1`, the figures for the inhibition in assay [1], in assay [2] and in assay [3] were 2.98%, 2.75% and 2.83%, respectively.

As to `CN(C)CCNC(=O)c1csc(Nc2ccc(Cl)c(Cl)c2)n1`, the inhibition was 0.89% in assay [1], 1.38% in assay [2] and 2.28% in assay [3].

As to `NC(=O)c1ccc(C(=O)Nc2cccc(-c3csc(-c4nc5ccccc5[nH]4)c3)c2)cc1`, the inhibition was determined as 9.88% in assay [1], 8.58% in assay [2] and 8.06% in assay [3].

`CC(=O)c1cccc(Nc2nc3ccc(OCc4cc(Cl)cc(Cl)c4)c(C#N)c3[nH]2)c1`: the inhibition in assay [1] was determined as 3.61%; in assay [2], 2.38%; in assay [3], 2.87%.

Consider `O=C(Nc1ccc2oc(-c3ccc(Cl)cc3Cl)nc2c1)c1ccc([N+](=O)[O-])o1`, for which the inhibition turned out to be 88.9% in assay [1], 54.3% in assay [2] and 11% in assay [3].

On to `Cc1c(Cl)cccc1N=C(S)NN=Cc1ccccn1`, for which the inhibition in assay [1] is 1.43%; in assay [2] it was 2.56%; in assay [3], -0.2%.

For the molecule `CCOc1ccc(C(=O)Nc2cc(Br)c3c(c2)CNCC3)cc1C#N`, the inhibition in assay [1] came to 6.36%; in assay [2], 5.03%; in assay [3], 5.78%.

On to `FC(F)(F)c1ccc2[nH]c(-c3ccc(-c4ccc(CNCc5cnn(-c6ccccc6)n5)cc4)s3)nc2c1`, for which the inhibition in assay [1] came out at 2.88%; in assay [2], 1.1%; in assay [3], 2.24%.

With `Cn1cncc1C(=O)NC1CCN(c2ccnc(Nc3ccc(F)cc3)n2)C1` (stereo not drawn), the inhibition was 0.07% in assay [1], -0.1% in assay [2] and 0.61% in assay [3].

With `COc1cc(OC)c(NC(=O)Nc2ccnc3ccccc23)cc1Cl`, the results for the inhibition in assay [1], in assay [2] and in assay [3] were 9.23%, 8.9% and 5.83%, respectively.
